The text below walks through data of ChEMBL document CHEMBL4513146, “CO-ADD screening of Karazin Kharkiv National University (Ukraine) compounds”.

One test concerns Staphylococcus aureus. The settings on record: Concentration 32 ug.mL-1;; ASSAY_TEST Inhibition of Bacterial Growth; detection method Absorption (OD600); MEDIA CAMHB; plate type 384well; NBS; CORNING #3640; time 18 hr.
A further test has as its system Escherichia coli. The settings on record: Concentration 32 ug.mL-1;; ASSAY_TEST Inhibition of Bacterial Growth; detection method Absorption (OD600); MEDIA CAMHB; plate type 384well; NBS; CORNING #3640; time 18 hr.

Entries with a potency or affinity are not part of this list.

What is called Inhibition is the drop in the measured response relative to a control, in per cent.

Turning to `COc1ccc(-c2cc3c4nnc(SCC(=O)Nc5cccc(C)c5C)n4ccn3n2)cc1`, the figures for the Inhibition with Staphylococcus aureus and in the test on Escherichia coli were -11.43% and -10.61%, respectively.
Take `CCc1ccccc1Sc1nccn2c(=O)n(CC(=O)N3CCN(c4ccccc4)CC3)nc12`: the results for the Inhibition in the test with Staphylococcus aureus and in the test with Escherichia coli were -10.72% and -11.22%, respectively.
As to `COc1ccc(-c2cc3c4nn(CC(=O)Nc5cc(C)cc(C)c5)c(=O)n4ccn3n2)cc1`, the Inhibition in the test with Staphylococcus aureus was 1.97%; in the test on Escherichia coli, 7.1%.
Take `COc1cccc(CNC(=O)Cn2nc3c4cc(-c5cc(C)ccc5C)nn4ccn3c2=O)c1OC`: the Inhibition in the test on Staphylococcus aureus is given as 2.74%; in the test on Escherichia coli it was -0.3%.
For `COc1ccc(NC(=O)Cn2nc3c4cc(-c5ccc(C)c(C)c5)nn4ccn3c2=O)c(OC)c1` the same measures were -8.81% and -14.02%.
Turning to `Cc1cc(C)cc(N(Cc2ccccc2)S(=O)(=O)c2cccn3c(C)nnc23)c1`, the Inhibition was -1.33% with Staphylococcus aureus and -7.5% with Escherichia coli.
With `CCOc1ccc(NC(=O)Cn2nc3ccc(SCc4ccc(Cl)cc4)nn3c2=O)cc1`, the Inhibition is on record as 5.28% in the test on Staphylococcus aureus and -5.7% in the test on Escherichia coli.
With `COc1ccc(-c2cc3c4nn(CC(=O)Nc5cc(OC)cc(OC)c5)c(=O)n4ccn3n2)cc1`, the figures for the Inhibition with Staphylococcus aureus and in the test with Escherichia coli were -11.7% and -10.82%, respectively.
In the case of `COc1ccc(NC(=O)Cn2nc3c(Sc4cccc(C)c4)nccn3c2=O)cc1Cl`, the Inhibition in the test on Staphylococcus aureus is listed as -3.33%; with Escherichia coli, -13.54%.
The corresponding values for `O=C(CCc1nnc2c(N3CCCCC3)nc3ccccc3n12)NCc1ccccc1Cl` are 7.81% and 4.64%.
`COc1ccc(NC(=O)c2ccc3nn(CC(=O)Nc4ccc(S(C)(=O)=O)cc4)c(=O)n3c2)cc1`: the Inhibition in the test on Staphylococcus aureus is on record as 11.72%; in the test on Escherichia coli, -6.83%.
